The list is not random: actives were taken first. Their share in the collection is about 8%.
MCF10A rereplic – inducers of DNA re-replication in MCF 10A breast cells; Potency, µM (doses to about 46.1 µM), actives largely listed as activators; hit rate 2.9% among 350,000; AID 624296; MCF 10A DNA re-replication, Hoechst nuclear intensity, 48 h; also: nearly all actives have a fitted effect of over 50% in size
HT1080NT lethal – kills 2HG-producing HT-1080-NT fibrosarcoma cells; hit rate 1.6% among 360,000; Potency, µM (titrated, usually from 46.1 µM), hits mostly cytotoxic; AID 686970; HT-1080-NT fibrosarcoma viability, CellTiter-Glo ATP luminescence, 48 h;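 also: NT is the 2HG producing partner of a matched IDH1 knockdown line; nearly all actives have a fitted effect of over 55% in size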
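Viability of the 2HG-overproducing fibrosarcoma line after 48 hours of compound exposure at 37 degrees C was determined by luminescence with CellTiter-Glo, and concentration-effect curves were then fitted and categorized.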
SW480 rereplic – DNA re-replication induction in SW480 cells. SW480 DNA re-replication, Hoechst DNA content imaging, 48 h. Potency, µM (titrated, usually from 46.1 µM), actives largely listed as activators. hit rate 1.8% among 340,000; also: nearly all actives have a fitted effect of over 55% in size
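Image-based read-out: total Hoechst fluorescence of nuclei (405 nm excitation, 500-530 nm emission), with hits raising the fraction of high-intensity nuclei. SW480 colon cells incubated 48 hr with compounds at 37 C.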
KB-V1 cytotox – KB-V1 MDR subline cytotoxicity; Potency, µM (titrated, usually from 46.1 µM), usual class: cytotoxic; KB-V1 MDR cells viability, CellTiter-Glo, 72 h; hit rate 3.4% among 400,000; AID 1347076; also: nearly all actives have a fitted effect of over 60% in size
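KB-V1 cells (P-gp-expressing MDR subline of KB-3-1) in phenol-red-free DMEM with 10% FBS were exposed to library compounds over a concentration series for 72 h at 37 degrees C. Viability read by CellTiter-Glo luminescence; concentration-effect curves fitted after normalization.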
KB-3-1 tox – kills parental KB-3-1 adenocarcinoma cells; KB-3-1 viability, CellTiter-Glo ATP luminescence, 72 h; Potency, µM (highest dose often 46.1 µM), most hits filed as cytotoxic; hit rate 1.4% among 400,000; AID 1347075; also: nearly all actives have a fitted effect of over 60% in size
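Parental KB-3-1 viability, qHTS format: 72 h compound exposure, 37 °C; CellTiter-Glo; media-only wells and DMSO plates as controls; concentration-effect fits on corrected data.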
HT1080 IDH1KD tx – toxicity to HT-1080 IDH1 knockdown cells (counter line) | HT-1080 IDH1 knockdown viability, ATP luminescence, 48 h | AID 686971 | hit rate 2% among 360,000 | Potency, µM (highest dose often 46.1 µM), most hits filed as cytotoxic
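Cytotoxicity counter-line: IDH1KD HT-1080, 48 h, CellTiter-Glo. Curves classed by r2, magnitude and activity.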
Hits are given with their value; n = inactive; u = inconclusive; x = no result given; [ ] = remark or other dose. Calls follow the shape of the dose curve; as a rule, active = well fitted curve in the direction sought with a large enough effect; inconclusive = small, poorly fitted or top-dose-only effect, or another doubt; inactive = no such curve, though single readings can be large; an effect the other way counts as inactive or inconclusive.

SMILES	MCF10A rereplic	HT1080NT lethal	SW480 rereplic	KB-V1 cytotox	KB-3-1 tox	HT1080 IDH1KD tx
O=C(N/N=C/c1c[nH]c2ccccc12)c1cc(-c2ccc3ccccc3c2)n[nH]1	2.6µM	7.3µM	12µM	u	u	5.8µM
O=C(/C=C\Nc1ccc2c(c1)OCO2)c1ccc(Cl)s1	n	n	n	n	n	u
Nc1c(C(=O)N/N=C/c2cccnc2)oc2nc(-c3ccccc3)cc(-c3ccco3)c12	18.4µM	n	u	n	n	n
Clc1ccc(-c2nc(NCCCN3CCOCC3)c3ccccc3n2)cc1	n	23µM	u	u	n	u
CCc1ccc2c(c1)-c1ccccc1S(=O)(=O)N2CC(=O)N1CCC(C)CC1	x	x	x	n	n	x
CCOCCc1nn2c(=O)cc(COC(=O)c3ccccc3NC(=O)c3ccc(C)cc3)nc2s1	x	x	x	n	n	x
CCOC(=O)C(=NC(C)C)NNc1cc(Cl)ccc1Cl	16µM	n	n	n	n	n
COc1cc2nc(CCc3nc4cc(OC)c(OC)cc4[nH]3)[nH]c2cc1OC	x	x	x	n	n	x
CC(=O)C1=C(S(=O)(=O)c2ccc(C)cc2)CS(=O)(=O)C1	14.6µM	u	14.6µM	n	u	u
Cn1c(Oc2ccc(F)cc2)nc2c1c(=O)n(Cc1ccccc1Cl)c(=O)n2C	x	x	x	10µM	u	x
CC(C)(C)C1CCN2CCCC(c3ccc([N+](=O)[O-])cc3)(C1)C21OCCO1 (configuration not stated)	x	n	x	u	u	n
C/C(=N/Nc1nc(-c2ccccc2)cc(-c2ccc(F)cc2)n1)c1cccc(N)c1	n	u	u	5.2µM	u	u
O=C1OC(c2ccccc2)(c2ccc(O)cc2)c2ccccc21 (configuration not stated)	u	21µM	n	n	n	u
Cc1ccc(CNS(=O)(=O)c2cc3c(cc2C)NC(=O)CO3)cc1	n	n	n	n	n	n
CCOC(=O)CCc1c(C)c2ccc3c(c2oc1=O)CN(CCCO)CO3	7.3µM	n	u	n	n	n
CCOC(=O)C(=O)/C(C#N)=C/Nc1ccccc1	n	n	n	u	n	n
O=C(CSc1ccccc1)NCc1ccc2c(c1)CCN2C(=O)c1ccccc1	x	x	x	n	n	x
CCCCCCn1ccc(=N)cc1	n	n	n	n	8.2µM	n
Cc1cc2oc3cc(NCCC4CCCN4C)ccc3c(=O)c2cc1C (configuration not stated)	16µM	u	u	n	n	u
COCC(C)NC(=S)NCCc1ccc(Cl)cc1Cl (configuration not stated)	u	n	u	u	n	n
Cc1cccnc1C(NC(=O)C1CCN(Cc2cn(C)c3ccccc23)CC1)c1ccc(Cl)cc1 (configuration not stated)	x	12µM	x	u	u	u
O=C(Nc1cccc(-c2nc3ncccc3o2)c1)c1ccc(-c2cccc(Cl)c2Cl)o1	x	x	x	6.5µM	n	x
O=[N+]([O-])c1ccc(/C=N/Nc2nc(-c3ccccc3)c3cc(Br)ccc3n2)o1	n	n	n	n	n	n
N#C/C(=C\c1ccc([N+](=O)[O-])cc1)C(=O)NCCCn1ccnc1	u	n	n	n	u	n
CCOC(=O)Nc1ccc2c(CNC(C)c3ccccc3OC)cc(=O)oc2c1 (configuration not stated)	18µM	n	n	n	n	n
SMILES	MCF10A rereplic	HT1080NT lethal	SW480 rereplic	KB-V1 cytotox	KB-3-1 tox	HT1080 IDH1KD tx
CC(Sc1nnnn1-c1ccccc1)C(=O)NC1CCCC1 (configuration not stated)	n	n	n	13µM	n	n
O=C(CCNC(=O)C1CCN(S(=O)(=O)c2ccc(F)cc2)CC1)NCc1ccc(Cl)cc1	n	n	n	n	n	n
CC1CCCCN1C(=O)c1ccc(OC2CCN(S(=O)(=O)N(C)C)CC2)cc1 (configuration not stated)	n	n	n	23.1µM	n	u
Cc1cc(C)cc(OCC(O)CN2CCN(Cc3ccc4c(c3)OCO4)CC2)c1 (configuration not stated)	16.4µM	n	n	n	n	n
COc1ccc(C(=O)NC(=S)NNC(=O)c2ccc(C)cc2)cc1	n	u	n	n	u	u
O=C(/C=C/c1ccc(S(=O)(=O)N2CCOCC2)cc1)Nc1ccc(F)c(F)c1F	n	n	n	21µM	u	n
COc1ccc(-c2csc(N(CC3CCCO3)C(=O)c3ccco3)n2)cc1 (configuration not stated)	16.4µM	n	u	n	u	n
CCCSCCCNC(=O)c1ccc(C)c(NC(=O)c2nsc3ccccc23)c1	x	x	x	n	n	x
Cc1ccc(-c2[nH]c(-c3ccc(C(=O)O)cc3)nc2-c2ccccc2)cc1	9.2µM	n	u	n	n	n
CCOCCCN1CN(Cc2ccco2)CNC1=S	n	n	n	n	n	n
O=S(=O)(c1ccc(F)cc1)N1CCN(C(=S)NC2CC2)CC1	n	n	0.58µM	n	n	n
Cc1ccc(C(=O)NCCc2cccc(Cl)c2)cc1[N+](=O)[O-]	n	n	n	16µM	n	n
Cc1ccc(C(=O)Nc2cccc(S(=O)(=O)N3CCCCC3)c2)cc1[N+](=O)[O-]	u	n	n	u	21µM	n
COc1cc(/C=C/c2nc3ccccc3c(=O)[nH]2)cc(OC)c1OC	18.4µM	u	3.26µM	n	2.91µM	u
CCOC(=O)C1=C(CN2CCN(C(=O)c3ccco3)CC2)NC(=O)NC1c1ccc(F)cc1 (configuration not stated)	n	n	n	n	n	n
Cc1ccc(Cc2nc3ccccc3nc2SCC(=O)NCCc2ccccc2)cc1	x	x	x	n	n	x
Cc1ccc(NC(=O)CCC(=O)N/N=C/c2cccs2)cc1	n	n	9.2µM	n	n	n
Cc1cccc(OCCn2c(-c3ccc(Cl)cc3)nc3ccccc3c2=O)c1C	x	x	x	n	n	x
CCOc1ccc(NC(=O)CC2C(=O)N(c3ccc(OC)cc3)C(=O)N2CCC2=CCCCC2)cc1 (configuration not stated)	x	x	x	u	n	x
COc1cccc(CNCCSc2nnnn2C)c1OCc1ccccc1	x	x	x	u	n	x
S=C(NCc1cccs1)Nc1ccccc1Cl	n	n	n	25.9µM	n	n
Cc1cc(N2CCOCC2)nc2ccc(NC(=O)C3CCCCC3)cc12	x	x	x	n	u	x
Cc1cccc(-c2nn3c(=O)cc(CN4CCN(S(=O)(=O)c5ccc(Cl)cc5)CC4)nc3s2)c1	x	x	x	n	n	x

Screening results (PubChem)
